An excerpt weighted towards active compounds, which were near 12% of everything screened.
BAZ2B block: BAZ2B (human) inhibition; AlphaScreen BAZ2B-H3K14Ac peptide displacement; Potency, µM (top dose mostly 114 µM), without a hit: at the highest dose activity change, negative = inhibition, actives largely listed as inhibitors; 360,000 compounds, 4.4% hits; AID 504333; also: % is scaled to controls: 0 for no effect and ±100 for the full control effect; nearly all actives have a fitted effect of over 60% in size
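BAZ2B 50 nM plus b-H3(5-23)K14Ac 50 nM, PBS pH 7.4/0.01% Tween-20, 30 min RT; compound added (max 110 uM), 30 min RT; streptavidin donor/Ni-chelate acceptor beads 10 ug/mL final, 20 min dark; AlphaScreen read.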
JMJD2A Tudor: JMJD2A Tudor domain (human) inhibition | O75164 | AlphaScreen JMJD2A-Tudor / H3K4me3 peptide binding | Potency, µM (series often up to 114 µM), for the others: at the top dose activity change, negative = inhibition, most hits filed as inhibitors | 390,000 compounds, 4.4% hits; also: % is scaled to controls: 0 for no effect and ±100 for the full control effect; nearly all actives have a fitted effect of over 50% in size
Target sequence (O75164 whole entry, looked up, the tested form may be a part): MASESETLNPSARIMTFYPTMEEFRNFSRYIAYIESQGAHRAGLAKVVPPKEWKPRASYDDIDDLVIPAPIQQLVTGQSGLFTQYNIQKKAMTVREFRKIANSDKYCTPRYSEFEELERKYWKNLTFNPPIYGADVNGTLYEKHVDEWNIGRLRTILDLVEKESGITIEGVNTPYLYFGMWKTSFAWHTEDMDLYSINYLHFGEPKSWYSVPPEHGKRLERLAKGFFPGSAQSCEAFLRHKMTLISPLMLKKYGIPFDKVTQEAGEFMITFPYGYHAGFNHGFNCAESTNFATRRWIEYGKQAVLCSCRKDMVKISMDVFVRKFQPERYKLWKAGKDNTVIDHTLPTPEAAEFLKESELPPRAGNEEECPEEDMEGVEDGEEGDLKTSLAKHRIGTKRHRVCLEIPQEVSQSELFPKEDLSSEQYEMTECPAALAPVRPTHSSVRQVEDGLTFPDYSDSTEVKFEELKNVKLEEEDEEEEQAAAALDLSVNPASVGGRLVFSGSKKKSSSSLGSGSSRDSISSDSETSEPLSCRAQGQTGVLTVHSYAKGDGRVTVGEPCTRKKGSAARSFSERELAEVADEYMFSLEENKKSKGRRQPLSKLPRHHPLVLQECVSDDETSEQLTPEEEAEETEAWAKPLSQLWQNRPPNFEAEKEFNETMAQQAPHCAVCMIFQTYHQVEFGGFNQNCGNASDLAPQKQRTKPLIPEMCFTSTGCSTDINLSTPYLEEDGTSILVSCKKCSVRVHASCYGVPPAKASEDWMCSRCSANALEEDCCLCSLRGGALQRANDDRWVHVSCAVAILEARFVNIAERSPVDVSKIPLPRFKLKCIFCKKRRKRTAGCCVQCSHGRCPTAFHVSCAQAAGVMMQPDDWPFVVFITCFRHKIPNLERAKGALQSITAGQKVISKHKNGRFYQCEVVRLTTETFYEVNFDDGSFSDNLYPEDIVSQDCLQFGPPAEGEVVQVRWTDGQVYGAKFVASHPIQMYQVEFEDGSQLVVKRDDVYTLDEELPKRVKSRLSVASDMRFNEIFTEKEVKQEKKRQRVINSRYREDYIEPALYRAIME
PLK1 PBD inh: PLK1 (human) polo-box domain binding inhibition. P53350. Potency, µM, for inactives: max response, negative = inhibition, hits mostly inhibitors. 360,000 compounds, 2.8% hits. AID 720504. Plk1 PBD binding of FITC phosphopeptide, fluorescence polarization; also: series mostly up to about 57 µM; % is scaled to controls: 0 for no effect and ±100 for the full control effect; nearly all actives have a fitted effect of over 65% in size
HP1b binding inh: HP1-beta chromodomain-methylated histone interaction inhibition; Potency, µM (titrated, usually from 114 µM), inactives show at the highest dose activity change, negative = inhibition, actives largely listed as inhibitors; AID 540317; 390,000 compounds, 0.56% hits; AlphaScreen HP1-beta / biotin-H3K9me3 peptide binding; also: nearly all actives have a fitted effect of over 70% in size
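HP1-beta protein (50 nM final) preincubated 30 min at room temperature with biotinylated H3(1-18)K9me3 peptide (50 nM) in PBS pH 7.4, 0.01% Tween-20, then compound added for 30 min. AlphaScreen streptavidin donor/nickel chelate acceptor beads (10 ug/mL final), 30 min dark, luminescence read.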
G9a block: inhibitors of human histone lysine methyltransferase G9a | Q96KQ7 | G9a H3K9 monomethylation, AlphaScreen, 2 h | Potency, µM (series often up to 102 µM), without a hit: at the top dose activity, negative = inhibition, usual class: inhibitors | 350,000 compounds, 8.8% hits | AID 504332; also: % is scaled to controls: 0 for no effect and ±100 for the full control effect; nearly all actives have a fitted effect of over 75% in size
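Using a bead-based AlphaScreen, monomethylated H3K9 product from 2 h room-temperature reactions (G9a 20 nM, peptide 500 nM, SAM 20 uM) was detected with 0.5 ug/mL rabbit anti-H3K9me1 antibody.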
Sfp PPTase inh: inhibitors of Bacillus subtilis Sfp phosphopantetheinyl transferase; Potency, µM, for the others: largest response in the series, negative = inhibition, usual class: inhibitors; 310,000 compounds, 3.5% hits; Q9F4F7; Biochemical Sfp PPTase activity, qHTS;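 also: the enzyme is Sfp with the accession as filed and its product quenches rhodamine fluorescence; 0% = enzyme reaction without inhibitor and -100% = no enzyme wells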
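With Hepes-Na pH 7.6 buffer containing 10 mM MgCl2, Sfp (15 nM) modified BHQ-2-YbbR (12.5 uM) using rhodamine-CoA (5 uM). Two reads 30 minutes apart at 525/598 nm yielded each well's rate.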
An asterisk follows results filed as active; ? = inconclusive; . = no result shown; [ ] = another dose, or the depositor's remark. Calls follow the shape of the dose curve; as a rule, active = well fitted curve in the direction sought with a large enough effect; inconclusive = small, poorly fitted or top-dose-only effect, or another doubt; inactive = no such curve, though single readings can be large; an effect the other way counts as inactive or inconclusive. Potency is read from the fitted curve at half-maximal effect.

SMILES	BAZ2B block	JMJD2A Tudor	PLK1 PBD inh	HP1b binding inh	G9a block	Sfp PPTase inh
CCC1=C2CC[C@H]3C(=O)NC(=O)[C@H]3[C@H]2[C@@]2(Cc3ccccc3)C(=NCC3CC3)OC(=O)N2C1=O	.	.	.	.	.	4%
COc1cc(CNC(=O)CSCc2nc3cccnc3n2C2CCCCC2)cc(OC)c1OC	-6%	-10%	.	9%[57 µM]	20%[59 µM]	.
O=[N+]([O-])c1ccccc1/C=C/CN1CCN(Cc2ccc3c(c2)OCO3)CC1	?	22µM*	-20%	?	.	-12%
Oc1ccc([C@@H]2CNCCc3c2cc(O)c(O)c3Cl)cc1	.	.	.	.	.	56µM*
Cc1cc(C)c2c(=O)n(CC(=O)N3CCC(Cc4ccccc4)CC3)sc2n1	1%	.	.	.	1.6µM*	7.9µM*
CCOC(=O)C1=C(CN2c3ccccc3CC2C)NC(=O)NC1c1ccccc1 (centres undefined)	50µM*	?	-8%	?	?	-6%
COc1ccc(C2CC(=O)c3cc(-c4nc(-c5ccc(C)cc5)cs4)c(=O)[nH]c3C2)cc1 (centres undefined)	?	1%	.	44%	1.8µM*	.
O=C(CN1C2=NCCCN2c2ccccc21)c1ccc([N+](=O)[O-])cc1	-12%	-12%	-17%	42%	40µM*	-14%
COc1cc(OC)c(N(C)C(=O)c2sc3nc4n(c(=O)c3c2C)CCCC4)cc1Cl	-5%	21%	.	129%	?	.
CN(CCOC(=O)/C=C/c1ccco1)Cc1ccccc1	35µM*	25µM*	?	?	14µM*	20µM*
Cc1c(NC(=O)C(C)OC(=O)CCC2CCCC2)c(=O)n(-c2ccccc2)n1C (centres undefined)	-11%	-6%	-4%	43%	-20%	5%
C[C@H](NC(=O)c1nc[nH]c1C(=O)N[C@@H](Cc1ccccc1)C(=O)OCc1ccccc1)C(=O)OCc1ccccc1	-1%	-26%	9%	45%	.	2%
O=C(Nc1ccc(F)cc1)c1cccnc1Oc1ccccc1	3%	3%	3%	25%	6%	16%
COCC(=O)Nc1nnc(-c2cccs2)s1	4%	-8%	?	26%	45µM*	-12%
C=CCn1c(SCC(=O)NC2CCCC2)nc2scc(-c3ccco3)c2c1=O	?	-36%	-29%	12%	?	10µM*
COc1cc(NC(=O)Cn2nc(C(F)(F)F)c3c2CCC3)cc(OC)c1OC	-1%	-8%	.	31%	-50%[59 µM]	.
N#Cc1cc(Oc2cccc3cccnc23)c(-n2nnc3ccccc32)cc1C#N	-4%	-6%	-13%	42%	?	50µM*
CCOC(=O)C1CCCN(C(=O)COC(=O)C2=COCCO2)C1 (centres undefined)	?	50µM*	-6%	-3%	50µM*	-3%
Cc1ccccc1CC1SC(N)=NC1=O (centres undefined)	-20%	-13%	-18%	21%	32µM*	16%
O=C(NC1CCN(C(=O)NCc2ccccc2)CC1)c1ccccc1	6%	-7%	-6%	27%	-2%	8%
N#C/C(=C\c1ccc(-c2cccc([N+](=O)[O-])c2)o1)C(=O)Nc1nc(-c2cccs2)cs1	-12%	-21%	-10%	18%	-11%[59 µM]	-5%
O=C(Nc1nnc(SCc2ccccn2)s1)C1CC(=O)N(c2ccccc2)C1 (centres undefined)	-9%	-5%	-7%	31%	?	10%
Cc1ccc(COc2ccc(CNCCCN3CCCCCC3=O)cc2)cc1	35µM*	1.3µM*	-1%	32µM*	14µM*	-21%
CNC(=O)C1(C(F)(F)F)C/C(=C\Cc2ccccc2)CCCO1 (centres undefined)	.	-10%	.	35%	.	1%
Cc1[nH]n(-c2ccccc2)c(=O)c1N=Nc1cccc([N+](=O)[O-])c1	?	?	-5%	-9%	.	11%
SMILES	BAZ2B block	JMJD2A Tudor	PLK1 PBD inh	HP1b binding inh	G9a block	Sfp PPTase inh
COCCNC(=O)c1ccccc1NC(=O)Cc1ccccc1	-3%	-10%	-22%	47%	11%	18%
CCOc1ccc(S(=O)(=O)N/N=C(\C)Cc2ccc(OC)cc2)cc1	?	-15%	-4%	17%	40µM*	10%
COC(=O)/C=C1/SC(=NC(=O)c2ccccc2)NC1=O	-35%	?	-26%	15%	22µM*	28µM*
CCOc1ccc(S(=O)(=O)N2CCOCC2)cc1NC(=O)CSCC(=O)Nc1ccc(OC)cc1	.	-8%	-6%	18%	.	.
COc1cc(O)c(C(CCN2CCN(c3ccccc3)CC2)c2cc(OC)c(OC)c(OC)c2)c(OC)c1 (centres undefined)	?	40µM*	3%	?	-22%[59 µM]	-19%
COc1cccc(/C=C/C(=O)NCc2cn3cc(Cl)ccc3n2)c1	-12%	-14%	-20%	28%	-4%	18%
COc1ccc(-c2csc(N(CCCN(C)C)C(=O)c3ccc(C(C)(C)C)cc3)n2)cc1	?	?	6%	-13%	?	2%
COc1ccc(-c2nc3nc(N)nn3cc2C)cc1F	1%	-2%	9%	19%	-17%	7%
Cc1ccccc1OCC(=O)NN1CCN(C)CC1	-4%	-11%	-9%	13%	-25%	2%
O=C1CCN2C=Nc3cccc4ccc1c2c34	7%	6%	3.8µM*	46%	-9%[2.33 µM]	12%
COc1ccccc1N1C(=O)[C@@H]2[C@H](C1=O)[C@H](C(=O)c1ccc(OC(C)=O)cc1)N1N=CC=C[C@@H]21	-31%	-32%	?	22%	5µM*	-17%
CC[n+]1c(/C=C/Nc2ccccc2)oc2ccc(OC)cc21	-6%	10%	16%	48%	?	5%
Cc1ccc(S(=O)(=O)N2CCN(Cc3ccccc3C(F)(F)F)CC2)cc1	56µM*	?	-10%	?	32µM*	?
Cc1ccc(-c2nn(-c3ccccc3)cc2/C=N/n2c(-c3ccncc3)n[nH]c2=S)cc1	-3%	?	-6%	17%	?	19%
CC1CCCC(C)N1/N=C/C=C/c1ccccc1[N+](=O)[O-] (centres undefined)	22µM*	40µM*	-6%	28µM*	32µM*	13%
Nc1nc(NC(=O)C(Cl)(Cl)Cl)nn1-c1ccccc1	8.9µM*	25µM*	-8%	11%	16%	4%

Screening results deposited in PubChem by National Center for Advancing Translational Sciences (NCATS).
